Experimental data taken from PubChem BioAssay.

Test: small-molecule microarray binders of probe aDKK1, primary screen, biochemical, biotinylated probe, 635/667 nm fluorescence (AID 1099);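 also: score merges 667nm spot fluorescence with signal to noise across triplicate slides; reference of the scale not given here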
Details: higher = more signal

SMILES	composite z-score
C=C[C@@H](O)[C@H]1CC(c2ccccc2)=NO1	-0.187
COC(=O)[C@]1(Cc2ccccc2CN=[N+]=[N-])N=C(c2ccc(OCCCO)cc2)O[C@@H]1c1ccccc1CN=[N+]=[N-]	-0.188
O=C1C2C=CC(C(O)c3cccc4ccccc34)N(Nc3ccccc3)C2C(=O)N1c1ccccc1 (centres undefined)	1.33
O=C(O)[C@@]1(Cc2ccccc2)COC(c2ccc(OCCCO)cc2)=N1	0.413
O=C1c2ccccc2[C@](Cc2ccccc2I)(C(=O)NC2CC2)[C@H](c2ccc(CO)cc2)N1Cc1ccccc1Cl	0.831
O=C(NCc1ccccc1)[C@]1(Cc2ccccc2)N=C(c2ccc(OCCCO)cc2)O[C@@H]1c1ccccc1	0.857
COCCCNC(=O)[C@@H]1c2ccccc2C(=O)N(Cc2cc(F)cc(C(F)(F)F)c2)[C@H]1c1ccc(CO)cc1	-0.0674
COC(=O)[C@@]1(Cc2ccc(OC)cc2)[C@H]2c3cc(C(=O)N4CCCC4)n(CCF)c3C[C@H]2CN1C(=O)c1ccccc1	2.71
Cc1ccc(C(C)CC(O)C2C=CC3C(=O)N(Cc4ccccc4)C(=O)C3N2n2cnnc2)o1 (centres undefined)	1.85
CN1C(=O)C2C=CC(C(O)c3cccc4ccccc34)N(NC(=O)OC(C)(C)C)C2C1=O (centres undefined)	1.33
O=C1N(Cc2ccccc2)c2ccccc2[C@H]2OC(c3ccc(OCCCO)cc3)=N[C@@]12CCS(=O)(=O)c1ccccc1	-0.0921
COC(=O)[C@@]1(Cc2ccccc2)[C@H]2c3cc(C(=O)N4CCCC4)n(Cc4ccccc4)c3C[C@H]2CN1C(=O)c1ccccc1	0.854
CCOC(=O)C[C@H]1[C@H](OC(=O)c2ccccc2-c2ccccc2)[C@@H](NC(=O)c2ccccc2)c2cc(OCCCO)ccc2N1C(=O)Cc1ccc(OC)cc1	-0.0327
COc1ccccc1CN1C(=O)c2ccccc2[C@@H](C(=O)NCC(C)C)[C@@H]1c1ccc(CO)cc1	0.543
COC(=O)C(CC#Cc1ccc2c(c1)[C@]1(C(=O)N2)[C@H](c2ccc(O)cc2)N2[C@H](c3ccccc3)[C@H](c3ccccc3)OC(=O)[C@H]2[C@@H]1C(N)=O)C(=O)OC	-0.207
CCCC[C@@H](O)C1=C(COc2ccccc2)Cn2c(=O)n(-c3ccccc3)c(=O)n2[C@H]1CO	-0.396
NC(=O)[C@H]1[C@@H]2C(=O)O[C@@H](c3ccccc3)[C@@H](c3ccccc3)N2[C@@H](c2ccc(O)cc2)[C@]12C(=O)Nc1ccc(C#CC3(O)CCCCCC3)cc12	0.156
CCCN1C(=O)[C@@]2(Cc3ccccc3)N=C(c3ccc(OCCCO)cc3)O[C@H]2c2ccccc21	0.0149
COC(=O)[C@@]1(Cc2ccc(OC)cc2)[C@H]2c3cc(C(=O)N4CCCC4)n(CCc4ccc(O)c(OC)c4)c3C[C@H]2CN1C(=O)c1ccccc1	0.527
COCCOC(=O)N1C(=O)[C@@]2(c3cc(C#Cc4ccc(OC)cc4)ccc31)[C@H](C(=O)N1CCc3cc(OC)c(OC)cc3C1)[C@H]1C(=O)O[C@H](c3ccccc3)[C@H](c3ccccc3)N1[C@@H]2c1ccc(OCCO)cc1	0.218
C[N+](C)(C)CCCCCCNC(=O)[C@@H]1C[C@@H]2C(=O)NCC(=O)N2[C@@H]1c1ccc(O)cc1	-0.171
COCCCNC(=O)[C@]1(CCS(=O)(=O)c2ccccc2)N=C(c2ccc(OCCCO)cc2)O[C@@H]1c1ccccc1	0.126
C[C@@]1([C@@H](NC(=O)c2cccs2)c2ccc(-c3ccccc3)cc2)C[C@H]1C1CCCCC1	-0.336
COc1cccc(C[C@H]2C[C@@H](CO[Si](C(C)C)(C(C)C)C(C)C)N3C(=O)[C@]4(C(C)=O)O[C@]23[C@H]2C(=O)N(C)C(=O)[C@H]24)c1	-0.0616
[N-]=[N+]=Nc1ccccc1[C@@H]1OC(c2ccc(OCCCO)cc2)=N[C@]1(CCS(=O)(=O)c1ccccc1)C(=O)NCc1ccccc1	1.24
C=CC[C@@]1(C(=O)NCCN2CCOCC2)N=C(c2ccc(OCCCO)cc2)O[C@@H]1c1ccccc1	0.449
COC(=O)C(CC#Cc1ccc2c(c1)[C@]1(C(=O)N2)[C@H](c2ccc(OCCO)cc2)N2[C@H](c3ccccc3)[C@H](c3ccccc3)OC(=O)[C@H]2[C@@H]1C(=O)O)C(=O)OC	1.18
COC(=O)c1ccc(OC)c(/C=C\CC(CCc2ccccc2)OC(C)=O)c1 (centres undefined)	-0.493
COCC1=C([C@H](O)CCc2ccccc2)[C@H](CO)[C@@H]2C(=O)N(C)C(=O)[C@@H]2C1	-0.541
